PubChem BioAssay
The source made the active and inactive calls. How the calls were made is not given here.

What follows are compounds tested against Pantothenate synthetase (Mycobacterium tuberculosis (strain ATCC 25618 / H37Rv)) (UniProt P9WIL5) (assay: Recombinant Mtb pantothenate synthetase (PanC) inhibitors, coupled enzyme, confirmatory (AID 375;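 further: 0% = full reaction with vehicle and 100% = no enzyme background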)). Conditions: coupled enzyme assay; at 10 µM, active compounds read high.
Sequence of Pantothenate synthetase (Mycobacterium tuberculosis (strain ATCC 25618 / H37Rv)) (P9WIL5 whole entry, looked up): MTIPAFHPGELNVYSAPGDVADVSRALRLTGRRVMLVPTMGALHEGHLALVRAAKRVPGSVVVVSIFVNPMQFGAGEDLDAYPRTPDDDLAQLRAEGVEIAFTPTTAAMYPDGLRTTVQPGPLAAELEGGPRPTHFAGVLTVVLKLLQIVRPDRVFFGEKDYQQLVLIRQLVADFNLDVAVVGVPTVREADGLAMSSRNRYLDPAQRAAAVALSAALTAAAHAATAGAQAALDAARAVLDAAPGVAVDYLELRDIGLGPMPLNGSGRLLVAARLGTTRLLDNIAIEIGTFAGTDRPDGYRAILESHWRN

| SMILES | inhibition |
| --- | --- |
| O=C1C(CCS(=O)c2ccccc2)C(=O)N(c2ccccc2)N1c1ccccc1 (stereo not given) | 0% (inactive) |
| O=C1c2ccccc2C(Nc2cccnc2)N1Cc1ccccc1Cl (stereo not given) | 0% (inactive) |
| O=C(C1CCCN(S(=O)(=O)c2cccc3nonc23)C1)N1CCC(Cc2ccccc2)CC1 (stereo not given) | 3% (inactive) |
| CCOc1ccc(-c2c(C#N)c(N)nc3c2c(=O)n(C)c(=O)n3C)cc1OC | 6% (inactive) |
| COc1ccc(-c2noc(COc3ccc4ccccc4c3Br)n2)cc1OC | 6% (inactive) |
| COC(=O)C1=C(C)Nc2nnnn2C1c1ccc(Cl)cc1Cl (stereo not given) | 0% (inactive) |
| CC1CCCCC1NC(=O)C1CCN(C(=O)NC2CCCCC2)CC1 (stereo not given) | 0% (inactive) |
| COc1ccc(NC(=O)N2CCC(c3nc(-c4cccs4)no3)CC2)cc1 | 0% (inactive) |
| CSCCC(C(=O)Nc1ccc2c(c1)OCO2)N1C(=O)c2ccccc2C1=O (stereo not given) | 0% (inactive) |
| COc1ccc(C)cc1NC(=O)C1CCN(S(=O)(=O)c2cccc3cccnc23)CC1 | 19% (inactive) |
| COc1ccc2c(c1OC)C(=O)OC2C1c2c(cc3c(c2OC)OCO3)CCN1C (stereo not given) | 0% (inactive) |
| CCOC(=O)C1CCN(C(=O)c2ccc(OC)cc2OC)CC1 | 2% (inactive) |
| CN(C)c1ccc(/C(=N\O)c2ccccc2)cc1 | 0% (inactive) |
| C/C(N)=C(/C#N)C(=O)CSc1nnc(Nc2cccc(C)c2)s1 | 0% (inactive) |
| COc1ccc(C(=O)Cn2nnc(-c3cccs3)n2)cc1 | 0% (inactive) |
| CN(C)C(=O)CN(C)S(=O)(=O)c1ccc(Cl)cc1 | 0% (inactive) |
| COc1ccc(C)cc1-n1c(N)c(C#N)c(C#N)c1-c1ccc(OC)c(OC)c1OC | 4% (inactive) |
| COc1ccccc1NC(=O)N(Cc1ccco1)Cc1cc2cccc(C)c2[nH]c1=O | 2% (inactive) |
| CN(C)c1ccc(NC(=O)Nc2cccc(Cl)c2)cc1 | 0% (inactive) |
| CC(C)OC(=O)CCCCCN1C(=O)CSC1=S | 1% (inactive) |

| SMILES | inhibition |
| --- | --- |
| COc1ccc(NC(=O)CSc2c(C)nn(-c3nnc(C)c(=O)[nH]3)c2C)cc1 | 0% (inactive) |
| COc1cc(C)nc(OCCNC(=O)COc2ccc(Cl)cc2C)n1 | 5% (inactive) |
| CCCCSc1nnc([C@H](C)NC(=O)OC(C)(C)C)o1 | 2% (inactive) |
| CCOc1ccc(C(=O)N2CCN(c3ccccc3)CC2)cc1OCC | 1% (inactive) |
| O=C1C(C=NCCCn2ccnc2)=C(O)c2ccccc21 | 8% (inactive) |
| Cc1ncoc1C(=O)Nc1ccccc1C(N)=O | 0% (inactive) |
| CC(C)c1nnc(NC(=O)C2CCCCC2)s1 | 1% (inactive) |
| CCOc1ccc(NC(=O)Cn2nnc(-c3ccccc3F)n2)cc1 | 2% (inactive) |
| O=C(Nc1ccon1)c1cccc(S(=O)(=O)N2CCCC2)c1 | 2% (inactive) |
| CCOC(=O)N1CCN(CCC(=O)c2ccc(Cl)cc2)CC1 | 2% (inactive) |
| COc1ccccc1N1CCN(CCCNC(=O)Nc2ccccc2)CC1 | 10% (inactive) |
| O=S1(=O)CCN2C(=N1)SC1=C2CCN(Cc2ccccc2)C1 | 2% (inactive) |
| O=C(NCCCN1CCCC1=O)c1cncc(Br)c1 | 0% (inactive) |
| COCCNc1nc(SCC(=O)N2CCN(c3ccccc3)CC2)nc2ccccc12 | 5% (inactive) |
| CCN(CC)S(=O)(=O)c1ccc2c(c1)nc(SCC(=O)NC1CC1)n2-c1ccccc1OC | 0% (inactive) |
| O=c1c2ccccc2nnn1CSc1nc2cc(Cl)ccc2c(=O)n1Cc1ccco1 | 7% (inactive) |
| CCC1CCCCN1c1nc(-c2ccncc2)nc2ccccc12 (stereo not given) | 1% (inactive) |
| COc1ccc(OC)c(S(=O)(=O)N2c3ccccc3CC2C)c1 (stereo not given) | 0% (inactive) |
| COc1ccc(NC(=O)CSc2nc(C)cc(C(F)(F)F)n2)cc1 | 0% (inactive) |
| CN(C(=O)c1ccncc1)C1CC(C)(C)N(O)C(C)(C)C1 | 0% (inactive) |
